Results: PubChem BioAssay AID743398 (Broad Institute, 2014)
Among all 300,000 compounds or so, about 3,600 (1.2%) were called active. Cut-off read from the data, not from the text of the source: active = activation above about 30% (passing the limit was not always enough); inconclusive = no clear call, values can overlap the other calls. Shown is part of a subset that was picked to be rich in actives.

Assay: Wnt/beta-catenin pathway activators, primary screen, cell-based, plate reader, single point (AID 743398);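 note: 0% = neutral control wells and 100% = positive control wells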
Conditions: Wnt/beta-catenin reporter cell assay, activator, at 9.35 µM, stronger effect = higher value

| Structure (SMILES) | activation |
| --- | --- |
| COC(=O)c1ccc(-n2cnc3ccccc32)nc1 | 41.6% (active) |
| Cc1cc(NC(=O)COc2ccccc2C#N)no1 | 19% (inactive) |
| NS(=O)(=O)c1cccc(NC(=O)CN2CCCc3ccccc32)c1 | -1.12% (inactive) |
| COCCCNC(=O)c1ccc(-c2c(C)noc2C)c2ccoc12 | 3.17% (inactive) |
| C=CCn1nc(C(=O)OCC)cc1-c1sc(NC(=O)c2ccccc2)nc1C | -1.67% (inactive) |
| Cc1cc(C)n2c(Nc3c(C)cccc3C)c(CCc3ccccc3)nc2n1 | -1.15% (inactive) |
| CCn1c(C)cc(=O)cc1-c1ccc(Cl)cc1 | 2.88% (inactive) |
| CCN(CCn1cccn1)Cc1cn[nH]c1-c1ccc(OC)cc1F | 33.5% (active) |
| COc1ccc(C(=O)Nc2nc(-c3ccc(OC)cc3)c(-c3ccc([N+](=O)[O-])cc3)s2)cc1 | -2.22% (inactive) |
| FC(F)(F)c1ccnc(Oc2ccc(C3=NCCS3)cc2)c1 | 50.4% (active) |
| COC(=O)c1c(NC(C)=O)sc(C(=O)Nc2ccccc2OC)c1C | -1.17% (inactive) |
| O=c1[nH]c(-c2ccccc2)cn1C1CCN(Cc2ccc(-c3nc4ccc(F)cc4nc3-c3ccccc3)cc2)CC1 | 0.441% (inactive) |
| CC[C@H](NC(=O)[C@H](Cc1ccccc1)NC(=O)[C@H]1O[C@@H](n2cnc3c(=O)[nH]c(N)nc32)[C@H](O)[C@@H]1O)c1ccccc1 | -0.864% (inactive) |
| O=S(=O)(Nc1ccc2nc(N3CCOCC3)sc2c1)c1ccccc1 | 29.3% (inactive) |
| Cc1ccc(NC(=O)c2c(NC(=O)CCC(=O)O)sc3c2CCCCC3)cc1 | 29.5% (inactive) |
| CC(C)(C)S(=O)N1Cc2cc(C(=O)NCCCN3CCOCC3)nc(-c3cccc(-c4cc5ccccc5o4)c3)c2[C@H]1CCO (stereo partly specified) | -3.72% (inactive) |
| CC(C)c1cccc(-c2csc(C(O)c3ccccc3)n2)c1 (stereo unspecified) | 1.98% (inactive) |
| CCCCN1Cc2c(nc3cc(-c4ccccc4)[nH]n3c2=O)C1=O | 0.267% (inactive) |
| O=C(NNC(=O)C1CCCC1)c1ccc(F)cc1 | -1.64% (inactive) |
| CCCCCn1nnnc1-c1nc2cc3ccccc3cc2[nH]c1=O | -1.88% (inactive) |
| Cc1ccc(-n2cc3ccc([N+](=O)[O-])cc3n2)cc1 | 44.6% (active) |
| O=C(Nc1nnc(C2CC2)s1)c1ccccn1 | 3.38% (inactive) |
| Cc1ccc(N)cc1CN1CCN(c2ncc(Cc3ccccc3)cn2)CC1 | -1.28% (inactive) |

| Structure (SMILES) | activation |
| --- | --- |
| CCOc1ccc2cc(C#N)c(SCC(=O)OC)nc2c1 | 86% (active) |
| COC(=O)c1c(-c2ccc(OC)cc2)c2c(c3c4ccccc4n(S(=O)(=O)c4ccc(C)cc4)c13)C(=O)N(C)C2 | -6.59% (inactive) |
| Cc1cc(O)c(NC(=O)c2ccc(C)c([N+](=O)[O-])c2)cc1C | 4.77% (inactive) |
| OC(c1ccc(Cl)cc1)c1ncc(-c2ccc(Cl)cc2)[nH]1 (stereo unspecified) | 0.492% (inactive) |
| CCNc1nc(-c2cc3ccccc3o2)cs1 | 55.9% (active) |
| COc1cccc(C(NC(C)=O)c2nc(-c3cnc4ccccc4c3)cs2)c1 (stereo unspecified) | -0.125% (inactive) |
| COc1cccc(-c2cc3nc(NCCOc4ccccc4Cl)n(C)c(=O)c3s2)c1 | 0.348% (inactive) |
| COc1ccccc1Cc1c(-c2ccc(F)cc2)nc2ccc(C)cn12 | 13% (inactive) |
| Cc1ccc(S(=O)(=O)N2CC3C(=O)C[C@@H](c4ccccc4Cl)N(S(=O)(=O)c4ccc(C)cc4)C3CC2c2ccccc2)cc1 (stereo partly specified) | -1.39% (inactive) |
| O=C(/C=C/c1ccc([N+](=O)[O-])o1)NNC(=O)c1ccc(F)cc1 | 37.2% (active) |
| COc1ccc(OC)c(CN2C(=O)CCC2(C)c2nnnn2Cc2ccccc2)c1 (stereo unspecified) | -0.624% (inactive) |
| COc1cc(/C=N\Nc2nc(-c3cccs3)c(NC(C)=O)s2)ccc1O | 7.87% (inactive) |
| Cc1ccccc1C(=O)N[C@H](C(=O)N1CCC[C@H]1C(=O)NCc1ccccc1)C(C)C | -3.2% (inactive) |
| COc1ccc(C(C)(O)c2nc(-c3cc(F)cc(F)c3)cs2)cc1 (stereo unspecified) | -1.38% (inactive) |
| Clc1ccc(-c2csc(-c3ccncc3)n2)cc1 | 6.51% (inactive) |
| Cc1ccc(Cc2nc(-c3cccc(C)c3)no2)cc1 | 16.6% (inactive) |
| O=C(c1ccco1)N1CCN(C(=O)c2cc(-c3ccccc3F)no2)CC1 | 1.22% (inactive) |
| CCOC(=O)c1cc2c(nc1NC(=S)Nc1ccccc1)CC(C)(CC)OC2 (stereo unspecified) | 9.37% (inactive) |
| CCc1nc2c(OCCOc3ccccc3)cccn2c1N(C=O)Cc1ccc(OC)cc1 | -2.79% (inactive) |
| CC(C)c1ccc(/C=C/C(=O)NCCCN2CCOCC2)cc1 | -3.21% (inactive) |
| CCc1c(C)nc2cc(C)[nH]n2c1=O | -2.02% (inactive) |
| C=CCNC(=O)c1ccc(C)c(Br)c1 | -0.707% (inactive) |
| O=C(NCCOc1ccccc1)N1[C@H]2CC[C@@H]1C=C(c1ccc(F)cc1OCc1ccccc1)C2 | -5.01% (inactive) |

| Structure (SMILES) | activation |
| --- | --- |
| CCc1c(-c2ccc(F)cc2)ncn1Cc1cccc(-c2ccccc2)c1 | -4.88% (inactive) |
| CN(c1ccccc1)S(=O)(=O)c1ccc(Cl)c(C(=O)NCCc2c[nH]c3ccccc23)c1 | -0.321% (inactive) |
| Cc1cc(/C=C2/SC(=O)N(CC(=O)OC(C)C)C2=O)c(C)n1C | 32.5% (active) |
| CC(Sc1ccc(S(=O)(=O)N2CCN(C)CC2)cn1)C(=O)NC1CCCC(C)C1C (stereo unspecified) | -1.63% (inactive) |
| CCOC(=O)C1=CC[C@@H](c2ccncc2)N(S(=O)(=O)c2ccc(C)cc2)C1 | -0.651% (inactive) |
| Cc1sc2ncnc(N3CCC(C(=O)Nc4nc5ccc(Cl)cc5s4)CC3)c2c1C | 38.3% (active) |
| CCOC(=O)c1cccc(NC(=O)CN2C(=O)C3CC=CCC3C2=O)c1 (stereo unspecified) | 0.82% (inactive) |
| C[C@@H]1ON(C)[C@H]2C[C@H]3c4cc(N5CCOCC5)ccc4CCN3C[C@@H]12 | -0.66% (inactive) |
| CC1CCCC(C)N1C(=O)COC(=O)c1ccccc1C(=O)c1ccccc1 (stereo unspecified) | -3.33% (inactive) |
| O=C(c1ccc(N2CCCC2=O)cc1)N1CCN(c2ccc(C(F)(F)F)cc2[N+](=O)[O-])CC1 | -1.11% (inactive) |
| c1ccc2sc(NN=C3CCCC3)nc2c1 | 52.4% (active) |
| Cc1ccc(S(=O)(=O)N2CCN(C(=O)CSc3cc(C)ccc3C)CC2)c(C)c1 | -0.764% (inactive) |
| CC(=O)c1ccc(Nc2nc(C(N)c3ccccc3Cl)cs2)cc1 (stereo unspecified) | -4.58% (inactive) |
| COc1cccc(NC(=O)C2(C)CCN2C(=O)CCC2CCCC2)c1 (stereo unspecified) | -2.67% (inactive) |
| Cc1ccc(S(=O)(=O)NCCC(=O)Nc2ccc(C)c(Cl)c2)cc1C | -1.93% (inactive) |
| CN[C@H]1C[C@H]2c3[nH]c4c(-c5ccccc5)cccc4c3CCN2C(=O)[C@H]1[C@H](C)O | -5.37% (inactive) |
| Cc1c(C(=O)NCc2ccc(C#N)cc2)sc(=O)n1Cc1ccc(C(=O)N(C)C)cc1 | -0.79% (inactive) |
| COc1ccc(N2c3ccccc3CN(Cc3ccccc3)[C@@H](C)[C@H]2Cc2ccc(-c3ccccc3)cc2)cc1 | -4.27% (inactive) |
| CN(C(=O)CN1CCN(c2cc(-c3ccc(OCc4ccccc4)cc3)ncn2)CC1)c1ccccc1 | -1.53% (inactive) |
| Cc1cc(C(=O)COc2ccc(Br)cc2F)c(C)n1C1CC1 | 35.3% (active) |
| CN1CCN(CCNC(=O)Nc2ccccc2[N+](=O)[O-])CC1 | -0.54% (inactive) |
| CCCc1cc(C(=O)Nc2ccc(Cl)cn2)cs1 | 39.5% (active) |
| O=C(Nc1nc2ccc([N+](=O)[O-])cc2s1)c1ccncc1 | 34.4% (active) |

| Structure (SMILES) | activation |
| --- | --- |
| Cn1c(CNC(=O)c2ccccc2F)nnc1SCc1ccc(F)cc1 | -0.026% (inactive) |
| Cc1nc(NC(=O)C2CCCCC2)sc1C | 37.5% (active) |
| O=C(Nc1ccccc1)c1ccc2c(c1)OCCCO2 | 19.2% (inactive) |
| CCOC(=O)N1CCN(C(=O)C[C@@H]2C[C@@]3(C(=O)OC)CC(C)(C)CC=C3N(Cc3ccco3)C2=O)CC1 | 0.171% (inactive) |
| Oc1cccc(/C=N/Nc2ccc(Cl)nn2)c1O | 125% (active) |
| Cn1cnnc1SCC(=O)Nc1ccc(N2CCOCC2)cc1 | -1.68% (inactive) |
| O=C(Nc1ccc(Cl)cn1)c1ccccc1-c1ccccc1 | -0.296% (inactive) |
| Cc1cnc(NC(=O)c2ccccn2)s1 | 41.6% (active) |
| COc1cccc(OCC(=O)Nc2ccccc2C(N)=O)c1 | 39.1% (active) |
| O=C(NCc1ccccc1)[C@@H]1CCCN1C(=O)[C@@H](NS(=O)(=O)c1ccc(F)cc1F)C1CCCCC1 | -0.246% (inactive) |
| Cn1c(S(=O)(=O)O)nc2ccccc21 | -1.9% (inactive) |
| COc1cc2ccc(C(C)=O)c(O)c2cc1OC | 10.2% (inactive) |
| O=C(NCC(=O)N(Cc1cccs1)C(C(=O)NC1CCCCC1)c1ccco1)c1cccs1 (stereo unspecified) | 67.7% (active) |
| COC(=O)C(C)Oc1ccc2c(c1)O/C(=C\c1cccc(Br)c1)C2=O (stereo unspecified) | -0.1% (inactive) |
| COc1ccccc1N(C(=O)Cn1nnc2ccccc21)C(C(=O)NCc1ccco1)c1ccc(C)o1 (stereo unspecified) | -2.2% (inactive) |
| C[C@@H]1CN([C@@H](C)CO)C(=O)CCCn2nncc2CO[C@@H]1CN(C)S(=O)(=O)c1ccc(-c2ccccc2)cc1 | -3.45% (inactive) |
| O=S(=O)([N-]c1nc2ccccc2nc1-[n+]1ccc(Cc2ccccc2)cc1)c1ccc(Br)s1 | 88.3% (active) |
| CCN(CC)CCOc1ccc2c(c1)C(=NNC(=O)c1ccccn1)c1cc(OCCN(CC)CC)ccc1-2 | 54.2% (active) |
| COc1ccc(C2Nc3ccccc3C(=O)N2Cc2ccccc2)cc1Cn1nnc2ccccc21 (stereo unspecified) | -5.17% (inactive) |
| C[C@H](O)[C@@H]1CN2CCc3ccc(-c4ccc5c(c4)OCO5)cc3[C@@H]2C[C@@H]1N(C)C(=O)C1CCCCC1 | 23.5% (inactive) |
| Cc1ccc(C(=O)NCC(=O)O)s1 | 0.419% (inactive) |
| Cc1ccc(C(O)c2ncc(-c3ccccc3F)[nH]2)cc1F (stereo unspecified) | -2% (inactive) |
